The full list was thinned out, with hits kept by preference.
ST2 inh – IL1RL1 inhibition; Q01638; AlphaLISA ST2-Fc/biotin-IL-33 interaction, 1 h; inhibition, % for hits at 17 µM; actives 2.3% (n = 78,000); in the data active = inhibition above about 30%
Target sequence (Q01638 whole entry, looked up): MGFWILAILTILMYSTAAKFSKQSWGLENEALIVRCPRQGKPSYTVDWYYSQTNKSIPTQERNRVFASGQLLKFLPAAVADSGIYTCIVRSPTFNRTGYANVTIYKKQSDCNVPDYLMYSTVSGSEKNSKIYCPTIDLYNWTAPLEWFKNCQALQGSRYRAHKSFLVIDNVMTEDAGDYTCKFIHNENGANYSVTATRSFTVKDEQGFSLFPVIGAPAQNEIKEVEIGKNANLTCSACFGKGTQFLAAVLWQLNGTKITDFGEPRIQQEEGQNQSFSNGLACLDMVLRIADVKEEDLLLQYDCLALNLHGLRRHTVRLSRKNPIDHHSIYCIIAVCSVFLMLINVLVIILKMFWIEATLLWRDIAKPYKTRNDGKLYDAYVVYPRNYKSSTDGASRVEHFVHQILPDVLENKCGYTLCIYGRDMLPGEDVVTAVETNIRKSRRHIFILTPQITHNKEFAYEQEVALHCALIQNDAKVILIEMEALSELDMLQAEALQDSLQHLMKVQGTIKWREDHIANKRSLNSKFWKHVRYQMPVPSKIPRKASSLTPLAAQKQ
Numbers without * were called inactive; i = inactive.

SMILES	ST2 inh
Nc1nonc1-c1noc(COc2ccc(Br)cc2)n1	i
COc1ccccc1-c1ccc(NCCn2cccn2)nn1	i
O=C(OCC1(O)C(Cl)C=CC(OC(=O)c2ccccc2)C1O)c1ccccc1 (centres undefined)	i
CSCC(=O)Nc1nc2c(s1)C[C@]1(C)CC[C@@H]3[C@H](OC(=O)[C@H]3C)[C@H]1[C@@H]2C	i
CCCOc1ccc(C(=O)Nc2cc(-c3nc4ncccc4o3)ccc2C)cc1	i
COC(=O)C1C(=O)C2=C(CC1C)NC(C)=C(C(=O)OC(C)C)C2c1ccc(Cl)c(Cl)c1 (centres undefined)	i
CC1(C)CC(=O)c2cc(OCC(=O)NC3CC3)ccc2O1	i
CCN1CCN(C(=O)c2ccc3c(c2)NC(=O)C(N2CCCC2)S3)CC1 (centres undefined)	i
O=C(O)CNC(=O)c1ccc(Cl)cc1	i
Cc1cccn2c(=O)c(C=Nc3ccccc3)c(NCc3ccco3)nc12	i
CCOc1ccc(C2CC(c3ccccc3OC)n3ncnc3N2)cc1 (centres undefined)	i
CCCN1CCN(C(=O)c2oc3ccc(S(=O)(=O)N4CCOCC4)cc3c2C)CC1	i
COc1ccc(C(=O)Nc2sc3c(c2C(N)=O)CCCC3)cc1[N+](=O)[O-]	31%*
Fc1cccc(-c2cnnc(N[C@@H]3C[C@H]3c3ccccc3)n2)c1	i
O=C(Nc1ccccc1O)c1ccc(S(=O)(=O)c2ccc(Cl)cc2)cc1	i
O=C(Nc1ccccc1)Nc1cccc([N+](=O)[O-])c1	i
Cc1ccc(-c2onc3ccc(Cl)cc23)cc1	45%*
CC(=O)c1ccc(OC(=O)c2cc3cc(Br)ccc3oc2=O)cc1	i
C=CCNC(=O)c1cnn(-c2ccccc2)c1NC(C)=O	i
COc1cc(/C=C2\C(=O)Nc3ccc(Br)cc32)cc(OC)c1O	i
COc1ccccc1NC1=CC(=NS(=O)(=O)c2ccccc2)c2ccccc2C1=O	95%*
O=C(Nc1cccc(Cl)c1)c1cccc([N+](=O)[O-])c1	92%*
CCOc1ccc(C(=O)Nc2c(C)cccc2CC)cc1[N+](=O)[O-]	i
O=C(CSc1ncccn1)Nc1ccc(F)cc1	i
Cc1ccc(CN2CCN(C3CCN(Cc4ccccc4)CC3)CC2CCO)o1 (centres undefined)	i
SMILES	ST2 inh
CC(C)S(=O)(=O)c1ncc(CN(C)Cc2nccs2)n1Cc1ccccc1F	i
O=C(CN1CCN(Cc2ccc(F)cc2)C1=O)NC1CCCCCCC1	i
CN1CCN(Cc2ccc(OCc3ccccc3)cc2)CC1	i
COc1ccc(N=Cc2c(O)n(-c3ccccc3OC)c(=O)c3ccccc23)c(OC)c1	31%*
N#Cc1nc(COc2ccc(Br)cc2)oc1N1CCN(Cc2ccccc2)CC1	56%*
O=C(COc1ccc2ccccc2c1)Nc1nc2ccccc2s1	i
CCOc1ccc(N=C/C(=C/Nc2ccc(OCC)cc2)c2ccccc2)cc1	36%*
Cc1c(O)cccc1C(=O)NCC1CCCN(Cc2ccccn2)C1 (centres undefined)	i
COc1ccc(/C=C2/c3cc(C)ccc3-c3ncccc32)cc1	31%*
COc1cccc(N(C(C)=O)C2=C(NC3CCCCC3)C(=O)c3ccccc3C2=O)c1	38%*
COc1ccc(OC)c(-n2c(=O)[nH]c3cc(C(=O)O)ccc3c2=O)c1	i
CC1=CC(=NC(=NS(=O)(=O)c2ccc(C)cc2)c2ccccc2)C(C)=CC1=O	44%*
CCc1ccc(-c2nccn2-c2ccc(OC)nc2)nc1	i
CC(C)c1ccccc1NS(=O)(=O)c1ccc(F)cc1	i
COc1cc(C(Nc2cc(C)ccn2)c2ccc3cccnc3c2O)ccc1O (centres undefined)	i
Clc1ccc(OCCOCCN2CCOCC2)c(Br)c1	i
Cn1c(SCC(=O)Nc2nccs2)nc2c([nH]c3ccccc32)c1=O	i
Nc1ccc(/C=C/C2C=CC=CC2)cc1 (centres undefined)	47%*
CC1CN(c2c3c(c(C#N)c4nc5ccccc5n24)CCC3)CC(C)O1 (centres undefined)	i
O=C([C@@H]1C[C@@H](O)[C@H](O)[C@@H]2NC(=S)N(c3ccc(-n4cccn4)cc3)[C@@H]21)N1CCCCC1	i
Cc1oc(N=Cc2cn(Cc3ccccc3)c3ccccc23)c(C#N)c1C	46%*
O=C1C2CCCCC2C(=O)N1c1ccccc1F (centres undefined)	i
C=C(C)CN(C)c1nc(C)nc2sccc12	i
O=C(c1ccccc1)N(c1ccc(F)cc1)C1C=CS(=O)(=O)C1 (centres undefined)	i
O=S(=O)(Nc1ccc(F)c(F)c1)c1ccc(Br)s1	i
SMILES	ST2 inh
CCCCOc1ccc(C(=O)C2C(=O)NC3(C)CC2c2cccc(OC)c2O3)cc1 (centres undefined)	i
Cc1onc(-c2ccccc2)c1C(=O)NN	i
COc1ccc(CNc2oc(COc3ccc(OC)cc3)nc2C#N)cc1	i
O=C(Nc1ccc(F)c(Cl)c1)c1cc2c(=O)n3ccccc3nc2s1	i
O=[N+]([O-])c1cc(CN2CCCCC2)ccc1O	i
Cc1cccc(CNC(=O)c2coc(CN3CCN(Cc4ccccc4)CC3)n2)n1	i
COC(=O)[C@@H]1Cc2ncn(C(C)C)c2CN1S(=O)(=O)c1ccc(C#N)cc1	35%*
C=CCOC(=O)NCc1cnn2ccccc12	40%*
O=C1CCCC2=C1C(c1ccccc1)c1c(nc(SCc3ccccc3F)[nH]c1=O)N2 (centres undefined)	i
CCC(C)NC(=O)c1ccc(NC(=O)Cn2c(=O)oc3ccccc32)cc1 (centres undefined)	i
Cc1cc2c(cc1O)CCC/C2=N/OC(=O)c1cccc(Br)c1	i
CC(C)(C)C(=O)NCc1nc2ccccc2n1Cc1c(F)cccc1Cl	i
CCc1ccccc1NC(=O)c1ccccc1[N+](=O)[O-]	i
Cc1cc(C)nc(NS(=O)(=O)c2ccc(NC(=O)c3ccc(Br)cc3)cc2)n1	i
CC(C)(C)c1cc(C2CC(=O)Nc3cc4[nH]ncc4cc32)[nH]n1 (centres undefined)	i
Cc1ncc2c(c1CNC(=O)/C=C/c1cccs1)CCN(C(=O)COc1ccccc1)C2	i
CC(C)NC(=O)c1cc(-c2ccc(Cl)c(Cl)c2)on1	i
CC(O)=c1ccc2cccc3nc(C)nc1c23	i
COc1ccccc1/C=C1\N=C(c2cccc([N+](=O)[O-])c2)OC1=O	i
CC(CS(=O)(=O)c1ccc(N)cc1)N1CCOCC1 (centres undefined)	i
O=C(CS(=O)(=O)c1c[nH]c2ccccc12)Nc1ccccc1	i
CCOc1ccc(-c2nc3s/c(=C\c4ccc(F)cc4)c(=O)n3n2)cc1	i
O=C(COc1ccccc1)N1CCN(c2ccc([N+](=O)[O-])c(NCCc3ccccc3)c2)CC1	33%*
COc1ccc(N=Cc2cccc(OC)c2O)c(OC)c1	i
Cc1cc2c3c(C)n(C)c(C)c3c(C)nn2c1	54%*
SMILES	ST2 inh
Cc1nonc1CN(C)C(=O)c1cc(COc2ccccc2F)[nH]n1	i
Cc1ccnc(NC(c2cccnc2)c2ccc3cccnc3c2O)c1 (centres undefined)	i
Nc1c(C(=O)N2CCCCC2)sc2nc(-c3ccccc3)cc(C(F)(F)F)c12	i
O=C(NC(Nc1ccc([N+](=O)[O-])cc1)C(=O)c1ccccc1)c1ccccc1 (centres undefined)	i
c1ccc2c(N3CCN(c4ncnc5ccccc45)CC3)ncnc2c1	i
Cc1nnc(-c2cccc(-c3cc(NCc4ccccn4)nc4[nH]ccc34)c2)o1	35%*

Bioassay records as filed in PubChem BioAssay.
